Records with an inconclusive call do not appear. Activity calls are given as the source filed them. The call rests on the fitted dose curve.
test: G protein-coupled receptor (GPCR) small molecule agonists, calcium flux assay: HEK293 wild type cell line counter screen (AID 1920065); details: HEK293 WT calcium flux, fluorescence, agonist mode; series mostly up to 57.6 µM; activation: at the top concentration
Method in brief: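 Fluorescence intensity signals activation. After overnight (18 h) culture and a 1 h calcium dye load at 37 C, compounds are added by pin tool and the plate read at 480/540 nm for 3 min in 1 s steps.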
On the % scale 0 is the no-effect control and ±100 the full control effect.

Compound | activation
C=C(C)C(=O)NCCC[N+](C)(C)C | 0.783% (inactive)
CCCC(C)CCC(C)=O (stereo unspecified) | -0.407% (inactive)
C/C=C/C(=O)C1=C(C)C=CCC1(C)C | 0.386% (inactive)
NS(=O)(=O)c1ccccc1OC(F)(F)F | -0.218% (inactive)
CC(=O)Oc1ccccc1C(=O)Nc1ncc([N+](=O)[O-])s1 | 3.11% (inactive)
C1CN(CCOCCN2CCOCC2)CCO1 | 0.505% (inactive)
CC(=O)CC/C=C(\C)CC/C=C(\C)CC/C=C(\C)CCC=C(C)C | -0.0075% [at 26.5 µM] (inactive)
C=CCOCC(O)CO (stereo unspecified) | -0.543% (inactive)
CC(CCC(=O)O)C(=O)O (stereo unspecified) | -0.543% (inactive)
CCOC(C)(C)C | 1.89% (inactive)
O=Cc1cccc([N+](=O)[O-])c1 | -1.69% (inactive)
CC(C)CC(O)Cc1ccccc1 (stereo unspecified) | 0.275% (inactive)
CC(=O)OCCN(CCOC(C)=O)c1ccc(N=Nc2ccc([N+](=O)[O-])cc2C#N)cc1 | -0.419% (inactive)

test: p53 small molecule agonists, cell-based qHTS assay with human liver microsomes (AID 1963577); details: HCT-116 p53RE-bla with human liver microsomes, ratio, 16 h; series mostly up to 66 µM; activation: at the top concentration
Method in brief: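 p53RE-bla cells, 4,000/well, compound added after 5 h, with human liver microsomes 0.5 mg/mL and NADPH 0.5 mg/mL final; 16 h at 37 C, then LiveBLAzer 2 h RT, fluorescence.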

Compound | activation | Potency
Nc1c(NC/C=C\COc2cc(CN3CCCCC3)ccn2)c(=O)c1=O | -4.01% [at 13.5 µM] (inactive) | 
O=S(=O)(O)c1ccc2cc(O)c(S(=O)(=O)O)cc2c1 | 2.06% (inactive) | 
COCCOCCOCCOCCOC | -2.45% (inactive) | 
COCCOCCOCCOCCOCCO | 3.08% (inactive) | 
CCCO | -1.45% (inactive) | 
O=[N+]([O-])c1ccc(Oc2ccc([N+](=O)[O-])cc2)cc1 | -4.38% (inactive) | 
CC[N+](C)(C)c1cccc(O)c1 | 0.36% [at 30.3 µM] (inactive) | 
CCCCCCCN | 2.87% (inactive) | 
CS(C)(=O)=O | 2.08% (inactive) | 
O=c1[nH]c(=O)c2cn[nH]c2[nH]1 | -2.62% (inactive) | 
CCC(COC(=O)CCS)(COC(=O)CCS)COC(=O)CCS | 4.15% (inactive) | 
CC(C)N=C(N)/N=C(\N)Nc1ccc(Cl)cc1 | -2.8% [at 30.3 µM] (inactive) | 
CC(C)(C)c1ccc(O)c(C(C)(C)C)c1 |  | inactive
CCCCCCCC(=O)N(C)C | 2.49% (inactive) | 
CCCCC(C)C(=O)O (stereo unspecified) | -0.151% (inactive) | 
CCO[Si](CCCN=C=O)(OCC)OCC | 2.37% (inactive) | 
CCCCCCCCO[C@@H]1O[C@H](CO)[C@@H](O)[C@H](O)[C@H]1O | -0.163% (inactive) | 
Cc1ccc(N=Nc2c(O)ccc3ccccc23)c(C)c1 | 1.41% [at 30.3 µM] (inactive) | 
CCCOCCO |  | inactive
COc1ccc(N=[N+]([O-])c2ccc(OC)cc2)cc1 | -6.78% (inactive) | 

Compound | activation | Potency
Cc1cc(N)n(-c2ccccc2)n1 | -3.7% (inactive) | 
O=C1OC(=O)c2ccccc21 | 4.23% (inactive) | 
OC[C@H]1O[C@H](O[C@H]2O[C@H](CO)[C@@H](O)[C@H](O)[C@H]2O)[C@H](O)[C@@H](O)[C@@H]1O | -1.81% (inactive) | 
CCSC(=O)N(CC)CC | -3.56% (inactive) | 
CCCCC(=O)N(C)C | 0.737% (inactive) | 
CC(=O)NC(Cc1ccccc1)C(=O)O (stereo unspecified) | 5.59% [at 30.3 µM] (inactive) | 
C=C(C)C(=O)NCCC[N+](C)(C)C | 2.32% (inactive) | 
CCCC(C)CCC(C)=O (stereo unspecified) | 4.6% (inactive) | 
C/C=C/C(=O)C1=C(C)C=CCC1(C)C | 2.61% (inactive) | 
NS(=O)(=O)c1ccccc1OC(F)(F)F | -0.63% (inactive) | 
CC(=O)Oc1ccccc1C(=O)Nc1ncc([N+](=O)[O-])s1 |  | inactive
C1CN(CCOCCN2CCOCC2)CCO1 | 0.207% (inactive) | 
CC(=O)CC/C=C(\C)CC/C=C(\C)CC/C=C(\C)CCC=C(C)C | 2.4% [at 30.3 µM] (inactive) | 
C=CCOCC(O)CO (stereo unspecified) | -4.25% (inactive) | 
CC(CCC(=O)O)C(=O)O (stereo unspecified) | 0.252% (inactive) | 
CCOC(C)(C)C | -1.12% (inactive) | 
O=Cc1cccc([N+](=O)[O-])c1 | -0.206% (inactive) | 
CC(C)CC(O)Cc1ccccc1 (stereo unspecified) | 3.81% (inactive) | 
CC(=O)OCCN(CCOC(C)=O)c1ccc(N=Nc2ccc([N+](=O)[O-])cc2C#N)cc1 | -0.674% (inactive) | 

test: p53 small molecule agonists, cell-based qHTS assay with rat liver microsomes (AID 1963578); details: HCT-116 p53RE-bla, beta-lactamase ratio, 16 h; series mostly up to 66 µM; activation: at the top concentration
Method in brief: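 p53RE-bla cells, 4,000/well, pre-incubated 5 h, then given compounds plus rat liver microsomes (0.5 mg/mL final) and NADPH (0.5 mg/mL final). Incubation 16 h at 37 C; beta-lactamase reporter read by LiveBLAzer fluorescence after 2 h at room temperature.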

Compound | activation | Potency
Nc1c(NC/C=C\COc2cc(CN3CCCCC3)ccn2)c(=O)c1=O | 0.229% [at 13.6 µM] (inactive) | 
O=S(=O)(O)c1ccc2cc(O)c(S(=O)(=O)O)cc2c1 | -0.0395% (inactive) | 
COCCOCCOCCOCCOC | -2.95% (inactive) | 
COCCOCCOCCOCCOCCO | -2.42% (inactive) | 
CCCO | -1.79% (inactive) | 
O=[N+]([O-])c1ccc(Oc2ccc([N+](=O)[O-])cc2)cc1 | 0.0186% (inactive) | 
CC[N+](C)(C)c1cccc(O)c1 | -2.36% [at 30.3 µM] (inactive) | 
CCCCCCCN | 1.26% (inactive) | 
CS(C)(=O)=O | -3% (inactive) | 
O=c1[nH]c(=O)c2cn[nH]c2[nH]1 | 0.0499% (inactive) | 
CCC(COC(=O)CCS)(COC(=O)CCS)COC(=O)CCS | 1.86% (inactive) | 
CC(C)N=C(N)/N=C(\N)Nc1ccc(Cl)cc1 | -3.57% [at 30.3 µM] (inactive) | 
CC(C)(C)c1ccc(O)c(C(C)(C)C)c1 |  | inactive
CCCCCCCC(=O)N(C)C | -0.166% (inactive) | 
CCCCC(C)C(=O)O (stereo unspecified) | 0.576% (inactive) | 
CCO[Si](CCCN=C=O)(OCC)OCC | -2.72% (inactive) | 
CCCCCCCCO[C@@H]1O[C@H](CO)[C@@H](O)[C@H](O)[C@H]1O | -0.0372% (inactive) | 
Cc1ccc(N=Nc2c(O)ccc3ccccc23)c(C)c1 | -2.58% [at 30.3 µM] (inactive) | 
CCCOCCO |  | inactive
COc1ccc(N=[N+]([O-])c2ccc(OC)cc2)cc1 | -6.68% (inactive) | 

Compound | activation | Potency
Cc1cc(N)n(-c2ccccc2)n1 | -0.0599% (inactive) | 
O=C1OC(=O)c2ccccc21 | -0.0929% (inactive) | 
OC[C@H]1O[C@H](O[C@H]2O[C@H](CO)[C@@H](O)[C@H](O)[C@H]2O)[C@H](O)[C@@H](O)[C@@H]1O | -0.316% (inactive) | 
CCSC(=O)N(CC)CC | -3.5% (inactive) | 
CCCCC(=O)N(C)C | 0.925% (inactive) | 
CC(=O)NC(Cc1ccccc1)C(=O)O (stereo unspecified) | -0.247% [at 30.3 µM] (inactive) | 
C=C(C)C(=O)NCCC[N+](C)(C)C | 0.489% (inactive) | 
CCCC(C)CCC(C)=O (stereo unspecified) | -2.1% (inactive) | 
C/C=C/C(=O)C1=C(C)C=CCC1(C)C | 0.0734% (inactive) | 
NS(=O)(=O)c1ccccc1OC(F)(F)F | 0.472% (inactive) | 
CC(=O)Oc1ccccc1C(=O)Nc1ncc([N+](=O)[O-])s1 |  | inactive
C1CN(CCOCCN2CCOCC2)CCO1 | 0.0699% (inactive) | 
CC(=O)CC/C=C(\C)CC/C=C(\C)CC/C=C(\C)CCC=C(C)C | 1.06% [at 30.3 µM] (inactive) | 
C=CCOCC(O)CO (stereo unspecified) | -4.38% (inactive) | 
CC(CCC(=O)O)C(=O)O (stereo unspecified) | 0.836% (inactive) | 
CCOC(C)(C)C | -2.59% (inactive) | 
O=Cc1cccc([N+](=O)[O-])c1 | -4.03% (inactive) | 
CC(C)CC(O)Cc1ccccc1 (stereo unspecified) | -0.705% (inactive) | 
CC(=O)OCCN(CCOC(C)=O)c1ccc(N=Nc2ccc([N+](=O)[O-])cc2C#N)cc1 | -0.276% (inactive) | 

— PubChem BioAssay (Tox21)
